According to PubChem BioAssay (NCATS):
Records with an inconclusive call do not appear. Active and inactive are the calls of the source. The call rests on the fitted dose curve; in most records, active means well fitted curve in the direction sought with a large enough effect; inconclusive means small, poorly fitted or top-dose-only effect, or another doubt; inactive means no such curve, though single readings can be large; an effect the other way counts as inactive or inconclusive.

How the values were obtained:
[1] = HPAF-II 24hr Apoptosis Induction qHTS against the NCATS CANVASS Library (AID 1347356)
How it was run: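 Luminescent caspase-3/7 signal (DEVD substrate, Caspase-Glo) served as read-out, taken 15 min after reagent addition to HPAF-II cells exposed 24 h to compounds.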

[2] = HPAF-II 12hr Apoptosis Induction qHTS against the NCATS CANVASS Library (AID 1347358)
How it was run: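 500 HPAF-II cells/well; cmpds 11-pt; 12 hr, 37 degrees C/5% CO2; Caspase-Glo 3/7 added, 15 min RT dark; luminescence read. Doxorubicin titration as control.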

[3] = HPAF-II 18hr Apoptosis Induction qHTS against the NCATS CANVASS Library (AID 1347360)
How it was run: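 HPAF-II cells (500/well, DMEM + 10% FBS) were exposed to compounds for 18 hours at 37 degrees C. Caspase-3/7 activity was then read by Caspase-Glo 3/7 luminescence after 15 min at room temperature.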

[4] = tested on: NAD(P)H diaphorase (Clostridium kluyveri); assay: Diaphorse counterscreen qHTS: Assay Interference Panel against the NCATS CANVASS Library (AID 1347362)
How it was run: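 Clostridium kluyveri diaphorase in PBS with 0.01% Tween-20 was preincubated 15 min at room temperature in the dark with compounds (11-point series). Resorufin fluorescence (ex 525/20, em 598/25) was read 5 min after adding resazurin/NADH.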

[5] = qHTS for ATAD5 Agonist screened against the NCATS CANVASS Library (AID 1347367);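 further: luciferase reporter driven by ATAD5 which rises upon DNA damage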
How it was run: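 HEK293T cells stably carrying an ATAD5-controlled luciferase reporter (2000 cells/well) attached for 5 hr, then received compounds in an 11-point series for 16hr at 37C. Luminescence was read after a 30 min room-temperature reagent step.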

[6] = MCF7 Cancer Cell Toxicity qHTS against the NCATS CANVASS Library (AID 1347369)
How it was run: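 MCF7, 500 cells/well; cpds 11-pt qHTS; 72 hr, 37C/5% CO2; CellTiterGlo ATP luminescence.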

[7] = qHTS for ATAD5 Antagonist screened against the NCATS CANVASS Library (AID 1347370); further: nearly all actives have a fitted effect of over 65% in size; further: potency means the concentration at half of the fitted maximal effect
How it was run: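 HEK293T cells with stably integrated ATAD5-luciferase reporter, 2000/well, 5 h attachment; compounds plus 10 µM 5-fluorouridine, 16 h at 37 °C. Luciferase luminescence read, with CellTiter-Fluor viability read first.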

[8] = J3T Cancer Cell Toxicity qHTS against the NCATS CANVASS Library (AID 1347371); further: potency means the concentration at half of the fitted maximal effect
How it was run: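 Cells plated at 500 per well, compounds pin-transferred, plates incubated 72 hr at 37C, then CellTiterGlo added and luminescence read to measure ATP content.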

[9] = target: Nuclear receptor subfamily 1 group I member 3 (Homo sapiens) (UniProt Q14994); assay: qHTS for Constitutive Androstane Receptor (CAR) Agonist screened against the NCATS CANVASS Library (AID 1347373);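 further: every well also contained 1.5 µM PK11195 alongside the test compound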
Nuclear receptor subfamily 1 group I member 3 (Homo sapiens), sequence (Q14994 whole entry, looked up): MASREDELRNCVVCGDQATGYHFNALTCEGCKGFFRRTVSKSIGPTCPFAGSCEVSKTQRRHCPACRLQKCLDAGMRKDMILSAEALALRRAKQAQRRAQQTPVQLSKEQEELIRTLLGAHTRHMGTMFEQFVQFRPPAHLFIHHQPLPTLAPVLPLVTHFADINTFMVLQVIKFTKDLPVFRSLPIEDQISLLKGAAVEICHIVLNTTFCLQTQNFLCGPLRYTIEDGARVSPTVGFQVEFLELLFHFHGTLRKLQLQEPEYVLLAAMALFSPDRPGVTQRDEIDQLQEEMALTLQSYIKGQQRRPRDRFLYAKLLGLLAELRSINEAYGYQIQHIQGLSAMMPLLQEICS
How it was run: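 HepG2-hCAR-CYP2B6 cells, 2500/well, attached 4hr; cpd + PK11195 1.5uM final; 24hr 37C 5% CO2. CellTiter-Fluor viability read, then ONE-Glo luminescence for CAR activation.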

[10] = qHTS for Hypoxia signaling pathway (HIF-1) agonists against the NCATS CANVASS Library (AID 1347375)
How it was run: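 ME-180 HRE-bla reporter cells; 2,000/well, 0.5% dialyzed FBS; cpd added after 5 h, 17 h 37C/5% CO2; CCF4-AM 2 h RT; FRET 460/530 nm; CellTiter-Glo viability same wells, 30 min.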

[11] = qHTS for H2AX Agonists against the NCATS CANVASS Library (AID 1347378)
How it was run: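 CHO-K1 cells were plated overnight at 37C, then exposed to compounds (concentration series, 0.76% DMSO final) for 3 hr at 37C. Lysates received Eu-cryptate anti-pH2AX (S139) and d2 anti-H2AX antibodies; after 24 hr at room temperature, TR-FRET 665/620 nm ratio was read.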

[12] = qHTS for Inflammasome Signaling Inhibitors: IL-1-beta AlphaLISA screen against the NCATS CANVASS Library (AID 1347379);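 further: human THP-1 cells primed with LPS then triggered with ATP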
How it was run: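 THP-1 cells pretreated 1 hr with compound (up to 57.5 uM final), then stimulated with LPS (250 ng/mL final) and ATP (1.25 mM final). Secreted IL-1B measured by AlphaLISA after 16 hr; glyburide as positive control.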

[13] = qHTS for Activators of p53 Stress Response Pathway screened against the NCATS CANVASS Library (AID 1347388); further: potency means the concentration at half of the fitted maximal effect
How it was run: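 p53RE-bla HCT-116 cells (4000/well) were plated 5 h at 37C, exposed to compounds for 16 h at 37C over an 11-point concentration series, then loaded with CCF4 for 2 h at room temperature; 460/530 nm emission ratio read.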

[14] = qHTS assay for small molecule disruptors of mitochondrial membrane potential screened against the NCATS CANVASS Library (AID 1347389); further: nearly all actives have a fitted effect of over 60% in size; further: potency means the concentration at half of the fitted maximal effect
How it was run: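 HepG2, 2,000 cells/well, attached overnight; compound 1 hr, 37C, 5% CO2; Mito-MPS dye 30 min, 37C; fluorescence 535 nm (monomer) and 590 nm (aggregate); decreased 590/535 ratio = depolarization.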

[15] = qHTS for activators of dead-cell proteases activity screened against the NCATS CANVASS Library (AID 1347392);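 further: luminescence from protease leaking out of membrane-damaged cells cleaving impermeant substrate; rising signal means more cytotoxicity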
How it was run: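 HepG2 cells (2000/well) attached 18 h at 37C, then exposed 5 h to compounds (11-point qHTS). Dead-cell protease activity read as luminescence from cell-impermeant AAF-aminoluciferin substrate after 15 min at room temperature.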

[16] = HEK-293 Cancer Cell Toxicity qHTS against the NCATS CANVASS Library (AID 1347355); further: nearly all actives have a fitted effect of over 65% in size; further: potency means the concentration at half of the fitted maximal effect
How it was run: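 Luminescent ATP read-out (CellTiter-Glo, 15min at room temperature) measures survival after cells face an 11-point compound series for 72 hours at 37 degrees C/5% CO2.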

[17] = HEK293 18hr Apoptosis Induction qHTS against the NCATS CANVASS Library (AID 1347357)
How it was run: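 HEK293 cells (500 per well, DMEM with 10% FBS) were treated with natural products, incubated 18 hours at 37 degrees C, then caspase-3/7 activity was read by Caspase-Glo luminescence after 15 min at room temperature.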

[18] = HEK293 24hr Apoptosis Induction qHTS against the NCATS CANVASS Library (AID 1347359)
How it was run: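 HEK293 cells (500/well, DMEM + 10% FBS) were exposed to compounds in an 11-point series for 24 hours at 37 degrees C, then caspase-3/7 activity was read by Caspase-Glo DEVD luciferase luminescence after 15 min.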

[19] = qHTS for inhibitors of Wild type Zika virus screened against the NCATS CANVASS Library (AID 1347396);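 further: ATP luminescence of surviving cells so rescue from viral cell killing; series mostly up to about 46 µM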
How it was run: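 Protection against wild-type Zika cytopathic effect is measured in African green monkey Vero 766 cells exposed to an 11-point compound series. Surviving cells are quantified by CellTiter Glo luminescence after 72 h.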

[20] = SDT Cancer Cell Toxicity qHTS against the NCATS CANVASS Library (AID 1347365); further: nearly all actives have a fitted effect of over 60% in size; further: potency means the concentration at half of the fitted maximal effect
How it was run: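 qHTS, SDT dog glioma line, 500 cells/well; cpds 11 pts; 72 hr, 37C, 5% CO2; CellTiterGlo ATP luminescence.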

Measured: Potency

COC(=O)C1=C[C@]23C[C@@H](C)CC[C@@H]2[C@@]2(C)CC[C@@H](C(C)C)[C@@](O)(O3)[C@@H]12
not listed: [16] | [17] | [18] | [19] | [20]
inactive: all other assays above

COc1c(O)cc2c(c1O)C(=O)c1c(coc1C)C2=O
active: [14] 10.5 µM
not listed: [13] | [20]
inactive: all other assays above

CC(C)=CCC/C(C)=C/Cc1cc([C@@H]2CC(=O)c3c(cc(O)c(CC=C(C)C)c3O)O2)ccc1O
active: [14] 23.4 µM
not listed: [4] | [9] | [16]
inactive: all other assays above

C/C(=C\[C@H](C)C(=O)C[C@H](O)CC1CC(=O)NC(=O)C1)[C@@H]1OC(=O)CCCC/C=C/C[C@@H](O)[C@@H]1C
active: [16] 7.43 µM | [20] 1.66 µM | [7] 8.31 µM
not listed: [8] | [12]
inactive: all other assays above

C/C=C/C(=O)C1(O)CC2CC(C(=O)O)CC(C)C2C1C1=C2C(=O)NC(=O)C2=C(CCCCC)C(C)O1 (stereo not drawn)
active: [20] 16.6 µM | [7] 16.6 µM | [8] 20.9 µM | [12] 19.3 µM | [13] 7.41 µM
not listed: [14] | [15] | [16] | [19]
inactive: all other assays above

O=C(OC[C@H]1O[C@@H](OC(=O)c2cc(O)c(O)c(O)c2)[C@H](OC(=O)c2cc(O)c(O)c(O)c2)[C@@H](OC(=O)c2cc(O)c(O)c(O)c2)[C@@H]1OC(=O)c1cc(O)c(O)c(O)c1)c1cc(O)c(O)c(O)c1
active: [20] 23.5 µM | [13] 11.7 µM
not listed: [4] | [10] | [11] | [14] | [16]
inactive: all other assays above

CC[C@H](O)CCCCC[C@@H]1NC(=O)[C@H]2CCCCN2C(=O)[C@H]([C@H](C)CC)NC(=O)[C@H](Cc2cn(OC)c3ccccc23)NC1=O
not listed: [2] | [7] | [8] | [11] | [14] | [16] | [19] | [20]
inactive: all other assays above

C=C[C@](Cl)(CBr)CCC=C(C)C
not listed: [12]
inactive: all other assays above

C/C(=C\[C@H](C)C(=O)CCCC1CC(=O)NC(=O)C1)[C@@H]1OC(=O)/C=C/CC/C=C/[C@H](O)[C@@H](O)[C@@H]1C
active: [16] 0.662 µM | [20] 0.264 µM | [7] 2.63 µM | [12] 6.11 µM
not listed: [6] | [8] | [11]
inactive: all other assays above

CO[C@H]1/C=C/CCCCC(=O)O[C@@H](/C(C)=C/[C@H](C)C(=O)C[C@H](O)CC2CC(=O)NC(=O)C2)[C@@H](C)C1
active: [16] 14.8 µM | [20] 4.69 µM | [7] 20.9 µM
not listed: [8]
inactive: all other assays above

C/C(=C\[C@H](C)C(=O)/C=C/CC1CC(=O)NC(=O)C1)[C@@H]1OC(=O)/C=C/CC/C=C/C[C@@H](O)[C@@H]1C
active: [16] 3.72 µM | [20] 0.662 µM | [7] 3.31 µM | [8] 3.72 µM | [12] 6.11 µM
not listed: [5] | [6] | [11] | [13] | [14]
inactive: all other assays above

CC[C@@H]1C[C@@]2(CC)OC(=O)[C@@]3(CC)[C@H](CC)[C@@H]1[C@@H]23
not listed: [6]
inactive: all other assays above

COc1cc([C@@H]2c3cc4c(cc3C[C@@]3(O[C@@H]5O[C@H](CO)[C@@H](O)[C@H](O)[C@H]5O)COC(=O)[C@H]23)OCO4)cc(OC)c1OC
active: [16] 0.0469 µM | [20] 0.0418 µM
not listed: [8] | [19]
inactive: all other assays above
